Experimental data published in the supplement of paper PMC3545927.
The other results are listed elsewhere or left out. How many sequences the whole screen found active is unknown.

Target: furin, P09958
Test: furin cleavage Z-score vs untreated control; higher = more cleavage, active = 3.5 or more, inactive = 1 or less, 8 variable residues between constant flanks
In short: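 Cleavage by purified furin was measured on 8-mer peptides fused to a cDNA oligonucleotide and held on magnetic beads by their N-terminus. Reactions (0.01 ml, 1:10 enzyme:substrate) ran 7.5, 15 or 30 min in 50 mM HEPES pH 7.5 with CaCl2 and NaCl. Released DNA was adapter-tagged by PCR and sequenced, with read counts giving abundance. Log counts versus furin-free reactions were lowess-adjusted and scaled by median absolute deviation to give the cleavage Z-score.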

Chain of furin, P09958 (P09958 whole entry): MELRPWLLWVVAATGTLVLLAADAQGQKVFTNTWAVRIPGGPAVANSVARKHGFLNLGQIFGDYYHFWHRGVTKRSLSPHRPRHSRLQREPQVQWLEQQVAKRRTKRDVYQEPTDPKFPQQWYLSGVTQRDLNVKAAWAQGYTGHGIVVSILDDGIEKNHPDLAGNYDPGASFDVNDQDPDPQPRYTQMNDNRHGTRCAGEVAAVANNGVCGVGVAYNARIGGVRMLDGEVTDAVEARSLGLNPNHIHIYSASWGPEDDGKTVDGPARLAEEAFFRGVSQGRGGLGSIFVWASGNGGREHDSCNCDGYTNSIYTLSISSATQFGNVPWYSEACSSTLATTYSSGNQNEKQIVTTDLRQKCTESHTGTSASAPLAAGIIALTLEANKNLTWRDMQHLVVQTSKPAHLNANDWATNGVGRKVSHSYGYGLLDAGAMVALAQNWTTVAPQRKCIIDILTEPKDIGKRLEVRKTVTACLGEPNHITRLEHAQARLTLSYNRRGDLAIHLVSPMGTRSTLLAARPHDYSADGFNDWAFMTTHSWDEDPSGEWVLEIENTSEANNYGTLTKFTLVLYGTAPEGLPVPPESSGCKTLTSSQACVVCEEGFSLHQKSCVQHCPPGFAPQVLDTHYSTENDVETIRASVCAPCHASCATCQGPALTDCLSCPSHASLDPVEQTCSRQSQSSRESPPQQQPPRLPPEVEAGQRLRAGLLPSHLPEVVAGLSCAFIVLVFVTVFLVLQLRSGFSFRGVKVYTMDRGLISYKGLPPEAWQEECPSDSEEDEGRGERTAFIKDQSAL

CAMWECSQHLAGNASASA [HC1688]
furin cleavage Z-score (7.5 min): 0.266 (inactive)
furin cleavage Z-score (15 min): 1.15
furin cleavage Z-score (30 min): 1.3

CADTPCSGSWAGNASASA [HC1831]
furin cleavage Z-score (7.5 min): -0.725 (inactive)
furin cleavage Z-score (15 min): -0.574 (inactive)
furin cleavage Z-score (30 min): -0.127 (inactive)

CALGVRVCEKAGNASASA [HC1453]
furin cleavage Z-score (7.5 min): -0.269 (inactive)
furin cleavage Z-score (15 min): -0.873 (inactive)
furin cleavage Z-score (30 min): -1.56 (inactive)

CAIAAAGQLDAGNASASA [HC1640]
furin cleavage Z-score (7.5 min): 0.168 (inactive)
furin cleavage Z-score (15 min): -0.469 (inactive)
furin cleavage Z-score (30 min): -1.87 (inactive)

CAKRSRRIRPAGNASASA [FS-1461]
furin cleavage Z-score (7.5 min): -0.256 (inactive)
furin cleavage Z-score (15 min): 1.6
furin cleavage Z-score (30 min): 0.134 (inactive)

CAKRLRRRREAGNASASA [FS-1224]
furin cleavage Z-score (7.5 min): 6.7 (active)
furin cleavage Z-score (15 min): 5.88 (active)
furin cleavage Z-score (30 min): 4.7 (active)

CAKRARVVREAGNASASA [FS-262]
furin cleavage Z-score (7.5 min): 9.07 (active)
furin cleavage Z-score (15 min): 8.16 (active)
furin cleavage Z-score (30 min): 7.16 (active)

CASRDRRRREAGNASASA [FS-195]
furin cleavage Z-score (7.5 min): 10.8 (active)
furin cleavage Z-score (15 min): 10.8 (active)
furin cleavage Z-score (30 min): 7.22 (active)

CAFLATCINGAGNASASA [HC695]
furin cleavage Z-score (7.5 min): -1 (inactive)
furin cleavage Z-score (15 min): -1.97 (inactive)
furin cleavage Z-score (30 min): 0.404 (inactive)

CALVGSATLCAGNASASA [HC293]
furin cleavage Z-score (7.5 min): -0.853 (inactive)
furin cleavage Z-score (15 min): -0.387 (inactive)
furin cleavage Z-score (30 min): -0.923 (inactive)

CARREVPCHRAGNASASA [HC2433]
furin cleavage Z-score (7.5 min): 0.899 (inactive)
furin cleavage Z-score (15 min): 1.63
furin cleavage Z-score (30 min): 1.91

CAREPRLVGGAGNASASA [FS-2136]
furin cleavage Z-score (7.5 min): -1.44 (inactive)
furin cleavage Z-score (15 min): -0.28 (inactive)
furin cleavage Z-score (30 min): 0.256 (inactive)

CAATCINGVCAGNASASA [HC696]
furin cleavage Z-score (7.5 min): -1.44 (inactive)
furin cleavage Z-score (15 min): -0.421 (inactive)
furin cleavage Z-score (30 min): -0.171 (inactive)

CARHGRRRRHAGNASASA [FS-1156]
furin cleavage Z-score (7.5 min): 10.6 (active)
furin cleavage Z-score (15 min): 11.5 (active)
furin cleavage Z-score (30 min): 8.22 (active)

CAFVAPGERPAGNASASA [HC911]
furin cleavage Z-score (7.5 min): -1.27 (inactive)
furin cleavage Z-score (15 min): -0.656 (inactive)
furin cleavage Z-score (30 min): -0.848 (inactive)

CAYRCRRPRHAGNASASA [FS-1621]
furin cleavage Z-score (7.5 min): 0.22 (inactive)
furin cleavage Z-score (15 min): 1.07
furin cleavage Z-score (30 min): 0.99 (inactive)

CAFQNRRARHAGNASASA [FS-1589]
furin cleavage Z-score (7.5 min): 9.77 (active)
furin cleavage Z-score (15 min): 11.1 (active)
furin cleavage Z-score (30 min): 10.3 (active)

CATRRRTPRPAGNASASA [FS-1293]
furin cleavage Z-score (7.5 min): -0.0603 (inactive)
furin cleavage Z-score (15 min): -0.269 (inactive)
furin cleavage Z-score (30 min): 0.573 (inactive)

CARPGRLDRHAGNASASA [FS-917]
furin cleavage Z-score (7.5 min): 1.02
furin cleavage Z-score (15 min): -0.871 (inactive)
furin cleavage Z-score (30 min): 0.899 (inactive)

CAAAARRRRHAGNASASA [FS-638]
furin cleavage Z-score (7.5 min): 5.47 (active)
furin cleavage Z-score (15 min): 5.84 (active)
furin cleavage Z-score (30 min): 3.86 (active)

CAFSPRRHWTAGNASASA [HC307]
furin cleavage Z-score (7.5 min): 0.332 (inactive)
furin cleavage Z-score (15 min): -0.669 (inactive)
furin cleavage Z-score (30 min): -0.85 (inactive)

CASTRRRPRHAGNASASA [FS-1170]
furin cleavage Z-score (7.5 min): 4.52 (active)
furin cleavage Z-score (15 min): 3.46
furin cleavage Z-score (30 min): 2.74

CAAAWETARHAGNASASA [HC1568]
furin cleavage Z-score (7.5 min): 0.137 (inactive)
furin cleavage Z-score (15 min): 0.318 (inactive)
furin cleavage Z-score (30 min): -0.358 (inactive)

CATWVLVGGVAGNASASA [HC990]
furin cleavage Z-score (7.5 min): 0.127 (inactive)
furin cleavage Z-score (15 min): -1.42 (inactive)
furin cleavage Z-score (30 min): 0.528 (inactive)

CAAYAAQGYKAGNASASA [HC782]
furin cleavage Z-score (7.5 min): -0.0157 (inactive)
furin cleavage Z-score (15 min): -1.07 (inactive)
furin cleavage Z-score (30 min): -0.556 (inactive)

CAREFRIIFDAGNASASA [FS-2002]
furin cleavage Z-score (7.5 min): -0.0827 (inactive)
furin cleavage Z-score (15 min): -0.962 (inactive)
furin cleavage Z-score (30 min): -0.343 (inactive)

CAPCEPEPDVAGNASASA [HC1241]
furin cleavage Z-score (7.5 min): -0.464 (inactive)
furin cleavage Z-score (15 min): 0.432 (inactive)
furin cleavage Z-score (30 min): -0.805 (inactive)

CATTPVSGSWAGNASASA [HC43]
furin cleavage Z-score (7.5 min): -0.371 (inactive)
furin cleavage Z-score (15 min): 0.0296 (inactive)
furin cleavage Z-score (30 min): 0.074 (inactive)
